Shown are actives, neighbours in structure and some others; about 2.1% of the full set was active somewhere.
PD-1 reverse act: activators reversing PD-1 mediated T-cell inhibition, primary screen, luminescence, primary human CD4 T cells, PD-L1 beads. CellTiter-Glo 96 h. activation, % (no concentration beside the values). 29,000 tested, under 10 active. AID 2316, 2010; call rule not given here;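 further: 0% = median vehicle wells and 100% = positive control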
YB-1 expr inh: inhibitors of YB-1 gene expression, primary screen, cell-based, fluorescence. U2OS, qRT-PCR YB-1 vs CDIP delta delta Cp, 16 h; active compounds read high; zero = DMSO, each unit about twofold. delta delta Cp (YB-1 minus CDIP) (no concentration beside the values). 30,000 tested, 0.37% active. AID 434959, 2010;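 active means delta delta Cp rounded down to an integer at or above 3, about 3 SD of DMSO wells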;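 further: higher means less YB-1 transcript or more CDIP transcript relative to DMSO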
U2OS ROS induce: ROS inducers in U2OS cancer cells, primary screen, cell-based, H2DCF-DA fluorescence; U2OS ROS induction; ROS induction (% of piperlongumine), % at 10 µM; 46,000 tested, 2% active; in the data active means ROS induction above about 79%, passing the limit was not always enough; inconclusive means no clear call, values can overlap the other calls;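 further: 0% = DMSO vehicle median and 100% = reference compound median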
Active calls of the source: *.

How did C[C@H]1CN([C@@H](C)CO)C(=O)c2cc(NC(=O)C3CCCCC3)ccc2O[C@@H]1CN(C)Cc1ccc(Oc2ccccc2)cc1 do in these assays?
PD-1 reverse act: -5; YB-1 expr inh: 0.13; U2OS ROS induce: 89*

What do the screens show for `Cc1c(NC(=O)CCCC(=O)O)cccc1C(=O)O`?
PD-1 reverse act: 1; U2OS ROS induce: 16

What do the screens show for `COc1ccc(S(=O)(=O)Nc2ccc3c(c2)C(=O)N([C@@H](C)CO)C[C@H](C)[C@@H](CN(C)Cc2ccc(-c4ccccc4)cc2)O3)cc1`?
PD-1 reverse act: 1; YB-1 expr inh: 0.084; U2OS ROS induce: 128*

Results for COC(=O)C[C@H]1C(C)(C)[C@@H](OC(C)=O)[C@@H]2CC3=C4CC(=O)O[C@@H](c5ccoc5)[C@]4(C)CCC3[C@@]1(C)C2=O (stereo partly drawn) ?
YB-1 expr inh: -0.096; U2OS ROS induce: 20

Results for Cc1c(NC(=O)COc2ccc(Cl)cc2Cl)cccc1-c1nc2cc(Cl)ccc2o1 ?
PD-1 reverse act: -1; U2OS ROS induce: -2

How did Cc1ccc(S(=O)(=O)Nc2ccc3c(c2)C(=O)N([C@@H](C)CO)C[C@H](C)[C@H](CN(C)C(=O)Nc2ccccc2)O3)cc1 do in these assays?
PD-1 reverse act: -1; YB-1 expr inh: -0.34; U2OS ROS induce: 2

What do the screens show for `C[C@@H]1CN([C@@H](C)CO)C(=O)c2cccc(NS(=O)(=O)c3ccc(F)cc3)c2O[C@H]1CN(C)Cc1ccc(Oc2ccccc2)cc1`?
YB-1 expr inh: 0.61; U2OS ROS induce: 31

How did COc1cc2c(cc1OC)CN(C(=O)[C@@H]1[C@H]3C(=O)O[C@H](c4ccccc4)[C@H](c4ccccc4)N3[C@H](c3ccccc3OCCO)[C@@]13C(=O)Nc1ccc(C#CCNC(N)=O)cc13)CC2 do in these assays?
YB-1 expr inh: 0.11; U2OS ROS induce: 18

What do the screens show for `C[C@@H]1CN([C@H](C)CO)C(=O)c2cccc(NC(=O)CCCCCC(=O)Nc3ccccc3N)c2O[C@@H]1CN(C)CC1CC1`?
PD-1 reverse act: 2; YB-1 expr inh: -0.0057; U2OS ROS induce: -4

How did COc1ccc(C(=O)Nc2ccccc2)cc1S(=O)(=O)Nc1cccnc1 do in these assays?
PD-1 reverse act: 1; U2OS ROS induce: -5

How did O=C1N(CCS(=O)(=O)c2ccccc2)Cc2ccccc2C[C@]12N=C(c1ccc(OCCCO)cc1)O[C@@H]2c1ccccc1 do in these assays?
YB-1 expr inh: 0.42; U2OS ROS induce: 99*

What do the screens show for `COc1ccc(S(=O)(=O)Nc2ccc3c(c2)C(=O)N([C@H](C)CO)C[C@H](C)[C@H](CN(C)S(=O)(=O)c2ccc(OC)cc2)O3)cc1`?
PD-1 reverse act: 1; YB-1 expr inh: -0.18; U2OS ROS induce: 15

What do the screens show for `Nn1c(Cc2ccccc2)nc2sc3c(c2c1=O)CCCC3`?
U2OS ROS induce: 0

How did COCCOC(=O)N1C(=O)[C@@]2(c3cc(C#Cc4ccc(OC)cc4)ccc31)[C@H](C(=O)NC[C@H](O)c1ccccc1)[C@H]1C(=O)O[C@H](c3ccccc3)[C@H](c3ccccc3)N1[C@@H]2c1ccc(OCCO)cc1 do in these assays?
YB-1 expr inh: 0.24; U2OS ROS induce: 13

How did N=c1c(S(=O)(=O)c2ccccc2)cc2c(=O)n3ccccc3nc2n1C1CCCC1 do in these assays?
U2OS ROS induce: 83*

How did COc1ccc2c(c1)CCc1c-2nc2ccc(Br)cc2c1C(=O)O do in these assays?
U2OS ROS induce: -4

What do the screens show for `CCc1cccc(NC(=O)C2CCN(c3nn4c(=O)cc(C)nc4s3)CC2)c1`?
U2OS ROS induce: -6

What do the screens show for `O=C(c1ccccc1)N1Cc2ccccc2[C@H]2OC(c3ccc(OCCCO)cc3)=N[C@@]2(Cc2ccccc2)C1=O`?
YB-1 expr inh: -0.23; U2OS ROS induce: 36

How did N#Cc1c(C(F)(F)F)cc(-c2cccs2)nc1SCC(=O)c1ccccc1 do in these assays?
U2OS ROS induce: 747*

Results for COCCOC(=O)N1C(=O)[C@@]2(c3ccccc31)[C@H](c1ccccc1OCCO)N1[C@H](c3ccccc3)[C@H](c3ccccc3)OC(=O)[C@H]1[C@@H]2C(N)=O ?
YB-1 expr inh: -0.11; U2OS ROS induce: inconclusive

How did CC(=O)OC/C(=C\COc1cc(=O)oc2cccc(C)c12)CCC=C(C)C do in these assays?
YB-1 expr inh: -0.56; U2OS ROS induce: 110*

Results for C[C@H]1CN([C@@H](C)CO)C(=O)c2cc(NC(=O)NC3CCCCC3)ccc2O[C@@H]1CN(C)Cc1ccc(-c2ccccc2)cc1 ?
PD-1 reverse act: -1; YB-1 expr inh: -0.71; U2OS ROS induce: 137*

How did O=C1O[C@@H](c2ccccc2)[C@@H](c2ccccc2)N2[C@@H](c3ccc(OCCO)cc3)[C@]3(C(=O)Nc4ccccc43)[C@@H](C(=O)N3CCN(c4ncccn4)CC3)[C@H]12 do in these assays?
YB-1 expr inh: -0.19; U2OS ROS induce: 97*

What do the screens show for `O=C(NCCOc1ccccc1Cc1ccccc1)c1ccc(Br)cc1`?
U2OS ROS induce: 26

Results for COc1ccc(C(=O)Nc2sc3c(c2C(=O)Nc2cccc(OC)c2)CCC3)cc1 ?
PD-1 reverse act: 2; U2OS ROS induce: 34

Results for COCCOC(=O)N1C(=O)[C@@]2(c3cc(C#CC4(O)CCCCCC4)ccc31)[C@H](C(=O)N1CCN(c3ncccn3)CC1)[C@H]1C(=O)O[C@H](c3ccccc3)[C@H](c3ccccc3)N1[C@@H]2c1ccc(O)cc1 ?
YB-1 expr inh: 0.083; U2OS ROS induce: 17

What do the screens show for `Cc1ccc(S(=O)(=O)Nc2ccc3c(c2)C(=O)N([C@@H](C)CO)C[C@H](C)[C@@H](CN(C)C(=O)Nc2ccccc2)O3)cc1`?
PD-1 reverse act: 0; YB-1 expr inh: -0.42; U2OS ROS induce: 109*

What do the screens show for `COC(=O)Cn1ncc2c3ccccc3n(Cc3cc(C)ccc3C)c2c1=O`?
U2OS ROS induce: -8

How did CCOC(=O)c1cc(-c2ccnn2S(=O)(=O)c2cccc(C(F)(F)F)c2)on1 do in these assays?
U2OS ROS induce: 184*

Results for COc1cc(/C=C/C(=O)CC(=O)/C=C/c2ccc(O)c(OC)c2)ccc1O ?
YB-1 expr inh: -0.15; U2OS ROS induce: 43

What do the screens show for `CS(=O)(=O)NC(c1ccccc1)c1ccccc1`?
U2OS ROS induce: -12

How did O=C(N/N=C/c1ccc(F)cc1)c1ccccn1 do in these assays?
YB-1 expr inh: 0.21; U2OS ROS induce: -4

Results for CC(=O)NC(=O)C1C=C2c3ccccc3C=CC2OC1=Nc1ccc(C)cc1 (stereo not drawn) ?
U2OS ROS induce: -7

How did C[C@H]1CN([C@@H](C)CO)C(=O)c2cccc(NC(=O)Nc3ccc4c(c3)OCO4)c2O[C@@H]1CN(C)Cc1ccc(C(F)(F)F)cc1 do in these assays?
PD-1 reverse act: -3; YB-1 expr inh: -0.45; U2OS ROS induce: 70

How did N#CCSc1nc2ccccc2c(=O)n1CCn1c(SCC#N)nc2ccccc2c1=O do in these assays?
U2OS ROS induce: -14

How did Cc1ccc(-c2nn3c(C)nnc3c3ccccc23)cc1S(=O)(=O)NCc1ccco1 do in these assays?
PD-1 reverse act: -4; U2OS ROS induce: 125*

Results for C[C@H](CO)N1C[C@H](C)[C@H](CN(C)C(=O)Nc2cccc3ccccc23)Oc2ncc(-c3cccc(C(F)(F)F)c3)cc2C1=O ?
YB-1 expr inh: 0.47; U2OS ROS induce: 109*

Screening results: PubChem BioAssay, Broad Institute
